Results filed as inconclusive are left out. Where a call stands in place of a potency, no number is given. Calls of active or inactive are those of the source. Unless noted, the call rests on the fitted dose curve; in most records, active means well fitted curve in the direction sought with a large enough effect in the repeat runs; inconclusive means weak or mixed curves; inactive means no such curve, though single readings can be large; an effect the other way counts as inactive or inconclusive.
Assays:
[1] = qHTS assay to identify small molecule agonists of the sonic hedgehog signaling (Shh) pathway (AID 1259368; calls by dose curve;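 further: NIH/3T3-derived 3T3Gli1-Luc cells carrying a stable Gli1-driven firefly luciferase reporter; series mostly up to about 92 µM; nearly all actives have a fitted effect of over 15% in size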)
Summary of the method: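 Mouse fibroblast (NIH/3T3) reporter cells with stably integrated Gli1-Luc were treated 24 hr with compound; firefly luciferase luminescence served as the read-out.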

[2] = qHTS assay to identify small molecule antagonists of the sonic hedgehog signaling (Shh) pathway (AID 1259369; calls by dose curve; further: nearly all actives have a fitted effect of over 45% in size; further: potency means the concentration at half of the fitted maximal effect)
Summary of the method: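 Conditioned medium drives Shh signalling in 3T3Gli1-Luc cells; compounds in DMSO co-applied, 24hr at 37 C, then luciferase luminescence.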

[3] = qHTS assay to identify small molecule agonists of the androgen receptor (AR) signaling pathway in the presence of an antagonist - cell viability counter screen (AID 1259379); further: nearly all actives have a fitted effect of over 25% in size; further: potency means the concentration at half of the fitted maximal effect
Summary of the method: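 A CellTiter-Fluor read-out measured viability of MDA-kb2 reporter cells (MMTV promoter with AR and GR response elements). Treatment: nilutamide 3.0uM final with compounds at 15 concentrations, 16 hr, 37C, 0% CO2.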

[4] = qHTS assay to identify small molecule agonists of the estrogen receptor beta (ER-beta) signaling pathway - cell viability counter screen (AID 1259380); further: nearly all actives have a fitted effect of over 30% in size; further: potency means the concentration at half of the fitted maximal effect
Summary of the method: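 Cells used were ER-beta-UAS-bla HEK293T in medium with 2% charcoal-stripped FBS. They were treated for 16 hr at 37C. Viability came from CellTiter-Glo luminescence.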

[5] = qHTS assay to identify small molecule antagonists of the estrogen receptor beta (ER-beta) signaling pathway - cell viability counter screen (AID 1259382); further: nearly all actives have a fitted effect of over 55% in size; further: potency means the concentration at half of the fitted maximal effect
Summary of the method: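 Agonist-stimulated (1nM E2) ER-beta-UAS-bla HEK293T cells are incubated with library compounds for 16 hr at 37C. Cell viability is then assessed in the reporter-assay wells by adding CellTiter-Glo and reading luminescence after 30 min.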

[6] = molecular target: Estrogen receptor (Homo sapiens) (UniProt P03372); assay: qHTS assay to identify small molecule agonists of the estrogen receptor alpha (ER-alpha) signaling pathway in the presence of an antagonist (AID 1259383; calls by dose curve; further: top concentration of the series differs between compounds; nearly all actives have a fitted effect of over 15% in size)
Chain of Estrogen receptor (Homo sapiens) (P03372 whole entry, looked up): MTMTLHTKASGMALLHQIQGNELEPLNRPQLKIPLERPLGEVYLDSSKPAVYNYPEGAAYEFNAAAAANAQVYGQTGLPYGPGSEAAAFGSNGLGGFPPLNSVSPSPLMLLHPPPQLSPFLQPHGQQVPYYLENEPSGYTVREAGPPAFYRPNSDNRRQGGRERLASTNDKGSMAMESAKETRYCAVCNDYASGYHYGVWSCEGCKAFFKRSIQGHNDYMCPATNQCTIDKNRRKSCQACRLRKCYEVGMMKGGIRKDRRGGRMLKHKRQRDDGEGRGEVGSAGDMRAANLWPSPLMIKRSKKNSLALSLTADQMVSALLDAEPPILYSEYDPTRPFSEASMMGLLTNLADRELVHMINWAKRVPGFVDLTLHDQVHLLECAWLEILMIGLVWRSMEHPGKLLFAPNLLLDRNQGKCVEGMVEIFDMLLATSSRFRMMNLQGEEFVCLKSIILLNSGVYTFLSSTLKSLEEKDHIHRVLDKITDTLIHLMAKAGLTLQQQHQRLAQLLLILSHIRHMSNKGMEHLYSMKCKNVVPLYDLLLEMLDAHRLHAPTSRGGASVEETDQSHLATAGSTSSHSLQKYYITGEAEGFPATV
Summary of the method: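 Using VM7Luc4E2 cells seeded 24hr before treatment, antagonist ICI-182,780 (10.0nM final) was added, followed by compounds at 15 concentrations. Plates incubated 22hr; ONE-Glo luminescence quantified reporter activity.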

[7] = qHTS assay to identify small molecule agonists of the estrogen receptor alpha (ER-alpha) signaling pathway in the presence of an antagonist - cell viability counter screen (AID 1259386);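 further: cells exposed to compounds for 22 h at 37 °C before the viability read; nearly all actives have a fitted effect of over 30% in size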; further: potency means the concentration at half of the fitted maximal effect
Summary of the method: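 ICI-182,780 at 10.0nM final accompanies the compound titration (15 concentrations, 22hr, 37C) on VM7Luc4E2 cells. The CellTiter-Fluor fluorescence readout runs in the same wells as the luciferase assay.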

[8] = molecular target: Progesterone receptor (Homo sapiens) (UniProt P06401); assay: qHTS assay to identify small molecule antagonists of the progesterone receptor (PR) signaling pathway (AID 1346795; active means well fitted inhibition curve with a large enough effect in the signal ratio in the repeat runs, not every such curve was filed as active; the % refers to the signal ratio; further: potency means the concentration at half of the fitted maximal effect)
Chain of Progesterone receptor (Homo sapiens) (P06401 whole entry, looked up): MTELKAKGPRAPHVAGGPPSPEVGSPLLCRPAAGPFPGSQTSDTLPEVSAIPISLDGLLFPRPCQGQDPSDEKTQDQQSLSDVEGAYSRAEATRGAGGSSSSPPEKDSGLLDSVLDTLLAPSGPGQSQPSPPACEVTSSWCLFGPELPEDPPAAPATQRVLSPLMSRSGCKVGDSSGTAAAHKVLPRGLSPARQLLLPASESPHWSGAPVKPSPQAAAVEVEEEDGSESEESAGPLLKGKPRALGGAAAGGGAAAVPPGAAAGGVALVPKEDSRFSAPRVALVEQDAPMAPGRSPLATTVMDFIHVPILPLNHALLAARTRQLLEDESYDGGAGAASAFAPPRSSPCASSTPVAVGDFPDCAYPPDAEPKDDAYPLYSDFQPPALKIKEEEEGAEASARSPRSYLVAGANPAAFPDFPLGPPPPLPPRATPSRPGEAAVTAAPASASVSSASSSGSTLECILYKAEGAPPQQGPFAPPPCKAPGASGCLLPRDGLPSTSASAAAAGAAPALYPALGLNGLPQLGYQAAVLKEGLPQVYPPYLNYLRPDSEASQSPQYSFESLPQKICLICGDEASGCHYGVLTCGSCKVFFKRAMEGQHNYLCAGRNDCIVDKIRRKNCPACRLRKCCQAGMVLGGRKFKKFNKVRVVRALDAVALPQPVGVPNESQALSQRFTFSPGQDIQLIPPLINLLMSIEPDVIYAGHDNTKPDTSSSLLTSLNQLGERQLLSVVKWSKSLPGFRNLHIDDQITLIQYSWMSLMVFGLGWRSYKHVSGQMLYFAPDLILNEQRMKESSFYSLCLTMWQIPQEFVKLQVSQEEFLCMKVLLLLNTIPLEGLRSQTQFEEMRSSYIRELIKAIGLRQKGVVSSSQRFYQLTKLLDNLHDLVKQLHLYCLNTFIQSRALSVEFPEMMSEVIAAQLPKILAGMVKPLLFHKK
Summary of the method: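 Inhibition of R5020-induced (1 nM final) beta-lactamase reporter signal in PR-UAS-bla HEK293T cells was scored by FRET fluorescence after overnight (16 hr) compound treatment.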

[9] = molecular target: Thyrotropin-releasing hormone receptor (Homo sapiens) (UniProt P34981); assay: qHTS assay to identify small molecule antagonists of the thyrotropin-releasing hormone receptor (TRHR) signaling pathway (AID 1346877; active means well fitted inhibition curve with a large enough effect in the repeat runs, not every such curve was filed as active; further: series mostly up to about 51 µM)
Chain of Thyrotropin-releasing hormone receptor (Homo sapiens) (P34981 whole entry, looked up): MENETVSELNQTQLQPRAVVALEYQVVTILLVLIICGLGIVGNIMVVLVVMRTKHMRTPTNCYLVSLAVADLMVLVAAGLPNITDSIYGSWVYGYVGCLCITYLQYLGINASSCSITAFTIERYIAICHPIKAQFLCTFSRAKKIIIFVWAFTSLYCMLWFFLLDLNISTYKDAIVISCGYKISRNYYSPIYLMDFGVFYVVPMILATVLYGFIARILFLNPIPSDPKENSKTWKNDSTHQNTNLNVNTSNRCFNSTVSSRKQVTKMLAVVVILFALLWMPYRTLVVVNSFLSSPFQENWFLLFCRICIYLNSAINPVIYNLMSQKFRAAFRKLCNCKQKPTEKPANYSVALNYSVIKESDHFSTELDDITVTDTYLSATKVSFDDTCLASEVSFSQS
Summary of the method: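 Screening used HEK293 cells engineered with TRHR, with a brief 5 min room-temperature compound exposure preceding addition of TRH to 1 nM. The read-out was kinetic calcium-dye fluorescence, concentration-response from 15 doses in triplicate.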

[10] = qHTS assay to identify small molecule agonists or antagonists of the thyroid stimulating hormone receptor (TSHR) signaling pathway - wild type cell line counter screen (AID 1259384; calls by dose curve)
Summary of the method: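 Counter screen in untransfected Hek293: compounds (15-point titration, triplicate) plus phosphodiesterase inhibitor Ro20-1724 added after 18 h plating; 30 min RT. Intracellular cAMP via competitive d2/cryptate immunoassay, 1 h incubation.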

[11] = molecular target: Thyrotropin receptor (Homo sapiens) (UniProt P16473); assay: qHTS assay to identify small molecule antagonists of the thyroid stimulating hormone receptor (TSHR) signaling pathway (AID 1259385; calls by dose curve; further: nearly all actives have a fitted effect of over 20% in size; further: potency means the concentration at half of the fitted maximal effect)
Chain of Thyrotropin receptor (Homo sapiens) (P16473 whole entry, looked up): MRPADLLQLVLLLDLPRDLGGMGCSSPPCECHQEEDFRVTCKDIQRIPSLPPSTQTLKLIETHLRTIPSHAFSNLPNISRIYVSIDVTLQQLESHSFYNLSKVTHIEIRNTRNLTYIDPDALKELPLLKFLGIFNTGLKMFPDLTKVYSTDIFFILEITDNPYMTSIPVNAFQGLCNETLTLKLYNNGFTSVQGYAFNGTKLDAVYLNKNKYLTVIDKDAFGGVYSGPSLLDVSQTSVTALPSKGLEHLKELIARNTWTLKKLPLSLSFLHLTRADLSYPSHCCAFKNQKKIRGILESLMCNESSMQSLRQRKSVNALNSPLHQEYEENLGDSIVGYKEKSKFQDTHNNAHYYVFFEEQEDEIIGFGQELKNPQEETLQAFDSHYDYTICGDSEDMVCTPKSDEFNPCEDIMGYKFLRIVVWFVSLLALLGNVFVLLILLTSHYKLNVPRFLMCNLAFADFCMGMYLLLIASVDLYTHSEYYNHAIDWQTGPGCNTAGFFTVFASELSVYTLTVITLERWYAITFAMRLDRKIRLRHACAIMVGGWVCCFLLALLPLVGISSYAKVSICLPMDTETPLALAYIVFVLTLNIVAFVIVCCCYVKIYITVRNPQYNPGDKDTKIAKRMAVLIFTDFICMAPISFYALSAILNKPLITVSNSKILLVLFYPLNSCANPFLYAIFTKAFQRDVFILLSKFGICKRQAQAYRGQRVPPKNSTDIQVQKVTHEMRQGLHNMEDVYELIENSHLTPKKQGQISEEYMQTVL
Summary of the method: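 Antagonist mode: compound-treated TSHR-expressing HEK293 cells were stimulated with 1.5 ng/mL TSH (final) in presence of Ro20-1724 for 30 min at RT. HTRF cAMP detection after 1 h; each compound tested at 15 concentrations, triplicate.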

[12] = molecular target: Progesterone receptor (Homo sapiens) (UniProt P06401); assay: qHTS assay to identify small molecule agonists of the progesterone receptor (PR) signaling pathway (AID 1346784; calls by dose curve; further: nearly all actives have a fitted effect of over 30% in size; further: potency means the concentration at half of the fitted maximal effect)
Summary of the method: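 Using charcoal-stripped serum (2%) to limit endogenous steroids, PR-UAS-bla HEK 293T cells received compounds for 16 hr at 37C after 6 hr plating; beta-lactamase FRET fluorescence was recorded following 2 hr substrate loading at room temperature.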

[13] = qHTS assay to identify small molecule antagonists of the progesterone receptor (PR) signaling pathway - cell viability counter screen (AID 1346798); further: nearly all actives have a fitted effect of over 50% in size; further: potency means the concentration at half of the fitted maximal effect
Summary of the method: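 ATP content as viability readout: CellTiter-Glo luminescence, 30 min room temperature, in PR-UAS-bla HEK293T cells after 16 hr compound/R5020 treatment at 37C and 5% CO2.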

[14] = qHTS assay to identify small molecule antagonists of the TGF-beta/Smad signaling pathway - cell viability counter screen (AID 1346824); further: nearly all actives have a fitted effect of over 50% in size
Summary of the method: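 Cytotoxicity counter-screen run in the same wells as the beta-lactamase Smad reporter read: CellTiter-Glo luminescence after 30 min at room temperature. HEK 293T SBE-bla cells had 5 hr compound exposure at 37 C with TGF-beta1 (0.25 ng/mL stock).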

[15] = qHTS assay to identify small molecule agonists of the TGF-beta/Smad signaling pathway - cell viability counter screen (AID 1346829); further: top concentration of the series differs between compounds; nearly all actives have a fitted effect of over 45% in size
Summary of the method: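 CellTiter-Glo luminescence readout; SBE-bla HEK 293T cells, overnight plating, compound 5 hr at 37 C/5% CO2, then bla substrate 2 hr RT, then CellTiter-Glo 30 min RT.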

[16] = qHTS assay to identify small molecule agonists of the TGF-beta/Smad signaling pathway (AID 1346859; active means well fitted activation curve with a large enough effect in the signal ratio in the repeat runs, not every such curve was filed as active; the % refers to the signal ratio; further: series mostly up to about 77 µM)
Summary of the method: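 Stable Smad binding element-beta-lactamase HEK 293T cells; 5 hr compound exposure at 37 C under 5% CO2; 2 hr room-temperature substrate step; fluorescence excited at 405 nm, collected at 460 nm and 530 nm.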

[17] = molecular target: Androgen receptor (Homo sapiens) (UniProt P10275); assay: qHTS assay to identify small molecule agonists of the androgen receptor (AR) signaling pathway in the presence of an antagonist (AID 1259381; calls by dose curve; further: nearly all actives have a fitted effect of over 15% in size)
Chain of Androgen receptor (Homo sapiens) (P10275 whole entry, looked up): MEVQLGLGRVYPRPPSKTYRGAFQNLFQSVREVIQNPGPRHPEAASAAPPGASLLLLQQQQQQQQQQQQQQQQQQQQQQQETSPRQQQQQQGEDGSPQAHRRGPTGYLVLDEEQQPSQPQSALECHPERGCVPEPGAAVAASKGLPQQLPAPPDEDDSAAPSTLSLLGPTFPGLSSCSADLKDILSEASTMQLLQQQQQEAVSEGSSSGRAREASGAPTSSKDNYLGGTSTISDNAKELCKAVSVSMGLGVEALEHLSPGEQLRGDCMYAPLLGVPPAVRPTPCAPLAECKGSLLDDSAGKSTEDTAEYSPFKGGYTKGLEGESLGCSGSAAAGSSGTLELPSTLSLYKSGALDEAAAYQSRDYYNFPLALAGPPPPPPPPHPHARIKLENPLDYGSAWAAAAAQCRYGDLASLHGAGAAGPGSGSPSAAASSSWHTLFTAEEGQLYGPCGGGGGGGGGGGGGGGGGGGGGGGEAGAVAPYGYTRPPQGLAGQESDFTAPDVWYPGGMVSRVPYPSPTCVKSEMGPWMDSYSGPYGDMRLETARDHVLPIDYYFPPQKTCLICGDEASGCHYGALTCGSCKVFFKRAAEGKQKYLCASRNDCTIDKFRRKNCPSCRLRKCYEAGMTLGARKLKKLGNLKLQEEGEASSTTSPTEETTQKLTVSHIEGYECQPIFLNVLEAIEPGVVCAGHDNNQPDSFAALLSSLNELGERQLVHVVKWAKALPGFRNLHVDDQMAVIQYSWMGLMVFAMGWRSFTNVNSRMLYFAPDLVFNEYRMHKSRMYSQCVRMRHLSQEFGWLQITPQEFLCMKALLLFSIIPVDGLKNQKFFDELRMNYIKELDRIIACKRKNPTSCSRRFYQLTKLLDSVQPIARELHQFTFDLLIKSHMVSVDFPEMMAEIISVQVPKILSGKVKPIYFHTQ
Summary of the method: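 Using human MDA-kb2 cells with an MMTV promoter–luciferase construct (AR and GR response elements), agonist activity is scored under 3.0uM nilutamide (final) co-treatment; 16hr incubation, 37C, luminescence readout via ONE-Glo.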

[18] = qHTS assay to identify small molecule agonists of the progesterone receptor (PR) signaling pathway - cell viability counter screen (AID 1346799; calls by dose curve; further: nearly all actives have a fitted effect of over 45% in size; further: potency means the concentration at half of the fitted maximal effect)
Summary of the method: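 Cytotoxicity in PR-bla HEK293T cells: 16 h compound, 37C; CellTiter-Glo added post-FRET read; luminescence after 30 min RT.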

Row | Compound | Potency [1] | Potency [2] | Potency [3] | Potency [4] | Potency [5] | Potency [6] | Potency [7] | Potency [8] | outcome [9] | outcome [10] | Potency [11] | Potency [12] | Potency [13] | Potency [14] | Potency [15] | Potency [16] | Potency [17] | Potency [18]
1 | CC(C)COCC(CN(Cc1ccccc1)c1ccccc1)N1CCCC1 (stereo not given) | inactive | 26.6 µM (active) | 26.6 µM (active) | 29.8 µM (active) | 21.1 µM (active) | inactive | inactive | 29.8 µM (active) | inactive |  |  |  |  |  |  |  |  | 
2 | CCOC(=O)c1ccc(I)cc1 | inactive | inactive | inactive | inactive | inactive | inactive | inactive | inactive | inactive | inactive | inactive | 5.5 µM (active) | inactive | inactive | inactive | inactive |  | 
3 | O=c1cc(-c2ccccc2)oc2cc(O)cc(O)c12 | inactive | 61.1 µM (active) | 48.6 µM (active) |  | inactive |  | 48.6 µM (active) |  |  | inactive | inactive |  |  |  | inactive |  | inactive | 
4 | CCOC(=O)c1ccc(O)c(O)c1 | inactive | 29.8 µM (active) | inactive | inactive | inactive | inactive | inactive | inactive |  | inactive | inactive | inactive | inactive | inactive | inactive | inactive |  | 
5 | CC(CO)CO | inactive | inactive | inactive | inactive | inactive | inactive | inactive | inactive | inactive | inactive | inactive | inactive | inactive |  | inactive | inactive |  | inactive
6 | Cc1ccc(Cl)c(Nc2ccccc2C(=O)O)c1Cl | inactive | inactive | inactive |  |  | inactive | inactive |  | inactive | inactive | inactive | inactive |  | inactive | inactive |  |  | inactive
7 | O=C(O)c1cccc(-c2noc(-c3ccccc3F)n2)c1 | inactive | 0.237 µM (active) | inactive | 26.6 µM (active) |  |  | inactive | inactive |  | inactive | inactive | inactive |  |  |  |  |  | 
8 | CCCCCCCCCCCCCCN(CCO)CCO | inactive | 19.3 µM (active) | 61.1 µM (active) | 54.5 µM (active) | 48.6 µM (active) |  | inactive |  | inactive |  |  |  |  |  |  | inactive |  | 34.4 µM (active)
9 | Cc1cccc(O)c1N | inactive | 15.5 µM (active) | inactive |  |  |  |  | 30.9 µM (active) | inactive | inactive | inactive |  | inactive | inactive | inactive | inactive |  | 
10 | CC(C)c1nc(CN(C)C(=O)N[C@H](C(=O)N[C@@H](Cc2ccccc2)C[C@H](O)[C@H](Cc2ccccc2)NC(=O)OCc2cncs2)C(C)C)cs1 | inactive | inactive | inactive | 15 µM (active) | 21.1 µM (active) | inactive | 13.3 µM (active) |  |  | inactive | inactive | inactive | 29.8 µM (active) |  | inactive | inactive |  | 26.6 µM (active)
11 | COc1cc(Nc2c(C#N)cnc3cc(OCCCN4CCN(C)CC4)c(OC)cc23)c(Cl)cc1Cl | inactive | 13.3 µM (active) | 29.8 µM (active) | 33.5 µM (active) | inactive |  |  | 11.9 µM (active) |  | inactive | 13.3 µM (active) | inactive | inactive | inactive | inactive | inactive |  | 
12 | C(=C\c1ccccc1)/c1ccccc1 | inactive | inactive | inactive | inactive | inactive | inactive | inactive | inactive | inactive | inactive | inactive | inactive | inactive | inactive | inactive | inactive |  | inactive
13 | C=COCC(C)C | inactive | inactive | inactive | inactive | inactive | inactive | inactive |  | inactive | inactive |  |  | inactive | inactive | inactive | inactive |  | inactive
14 | O=C(/C=C/c1ccc(O)c(O)c1)O[C@@H]1C[C@@](OC(=O)/C=C/c2ccc(O)c(O)c2)(C(=O)O)C[C@@H](O)[C@@H]1O | inactive | inactive | inactive | inactive | inactive | inactive | inactive | inactive | inactive | inactive | inactive |  | inactive | inactive | inactive | inactive |  | 
15 | CCC(C)COC(C)=O (stereo not given) | inactive | inactive | inactive | inactive | inactive | inactive | inactive | inactive |  | inactive |  |  | inactive | inactive | inactive | inactive |  | inactive
16 | CCOC(=O)c1ccc(OCCN2C[C@H](O)[C@@H](O)[C@H](O)[C@H]2CO)cc1 | inactive | inactive | inactive | inactive | inactive | inactive | inactive | inactive | inactive | inactive | inactive | inactive | inactive | inactive | inactive | inactive |  | inactive
